From PubChem BioAssay AID1159580 (chemical genetic matrix, 2015)
Out of some 5,500 compounds screened, about 2,000 (36%) were called active. Roughly 18% stayed inconclusive and do not appear here. No stated cut-off is given here; in the data, active means normalized growth mostly below about 0.91 (no sharp cut-off); inconclusive means no clear call, values can overlap the other calls; inactive means mostly above about 0.92. Some of the results follow.

Test: chemical genetic growth profiling, strain panel (AID 1159580);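 further: tested at 20 µM; growth read once vehicle control cultures reached saturation at 30 °C; 1 = growth at the plate median or of vehicle wells; lower values mean less growth of the strain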
Conditions: growth OD

Measured: normalized growth

CC[C@H]1OC(=O)[C@H](C)[C@@H](O[C@H]2C[C@@](C)(OC)[C@@H](O)[C@H](C)O2)[C@H](C)[C@@H](O[C@@H]2O[C@H](C)C[C@H](N(C)C)[C@H]2O)[C@](C)(O)C[C@@H](C)/C(=N/OCOCCOC)[C@H](C)[C@@H](O)[C@]1(C)O
inactive: S. cerevisiae deletion strains, locus YJR075W, strain HOC1, hits give low values 0.989 | S. cerevisiae deletion strains, locus YKL009W, strain mrt4, hits give low values 1.01 | S. cerevisiae deletion strains, locus YKL068W, hits give low values 1 | S. cerevisiae deletion strains, locus YKL085W, strain MDH1 (second series), hits give low values 1 | S. cerevisiae deletion strains, locus YKL085W, strain MDH1, hits give low values 1 | S. cerevisiae deletion strains, locus YKL160W, strain elf1, hits give low values 1.02 | S. cerevisiae deletion strains, locus YKL190W, strain CNB1, hits give low values 1 | S. cerevisiae deletion strains, locus YKR001C, strain vps1, hits give low values 1.01 | S. cerevisiae deletion strains, locus YKR026C, strain gcn3, hits give low values 1 | S. cerevisiae deletion strains, locus YKR091W, strain srl3, hits give low values 1 | S. cerevisiae deletion strains, locus YLL001W, strain dnm1, hits give low values 1.02 | S. cerevisiae deletion strains, locus YLL026W, hits give low values 1.01 | S. cerevisiae deletion strains, locus YLL041C, strain sdh2, hits give low values 1.01 | S. cerevisiae deletion strains, locus YLR027C, strain aat2, hits give low values 1.01 | S. cerevisiae deletion strains, locus YLR039C, strain RIC1, hits give low values 0.968 | S. cerevisiae deletion strains, locus YLR058C, strain SHM2, hits give low values 0.998 | S. cerevisiae deletion strains, locus YLR102C, strain apc9, hits give low values 0.989 | S. cerevisiae deletion strains, locus YLR113W, strain HOG1, hits give low values 0.967 | S. cerevisiae deletion strains, locus YLR221C, strain rsa3, hits give low values 1.01 | S. cerevisiae deletion strains, locus YLR258W, strain gsy2, hits give low values 1.02 | S. cerevisiae deletion strains, locus YLR262C, strain YPT6 (second series), hits give low values 0.989 | S. cerevisiae deletion strains, locus YLR262C, strain YPT6, hits give low values 0.997 | S. cerevisiae deletion strains, locus YLR268W, strain sec22, hits give low values 1.03 | S. cerevisiae deletion strains, locus YLR320W, strain mms22, hits give low values 0.993 | S. cerevisiae deletion strains, locus YLR330W, strain CHS5, hits give low values 1.01 | S. cerevisiae deletion strains, locus YLR342W, strain FKS1 (second series), hits give low values 1.01 | S. cerevisiae deletion strains, locus YLR342W, strain FKS1, hits give low values 1.02 | S. cerevisiae deletion strains, locus YLR357W, strain rsc2, hits give low values 1.05 | S. cerevisiae deletion strains, locus YLR370C, strain arc18, hits give low values 1.01 | S. cerevisiae deletion strains, locus YLR371W, strain rom2, hits give low values 0.972 | S. cerevisiae deletion strains, locus YLR418C, strain cdc73, hits give low values 1.03 | S. cerevisiae deletion strains, locus YML016C, strain PPZ1, hits give low values 1.01 | S. cerevisiae deletion strains, locus YML032C, strain rad52, hits give low values 1.01 | S. cerevisiae deletion strains, locus YML120C, strain ndi1, hits give low values 1.01 | S. cerevisiae deletion strains, locus YML124C, strain tub3, hits give low values 0.999 | S. cerevisiae deletion strains, locus YMR058W, strain fet3, hits give low values 1.01 | S. cerevisiae deletion strains, locus YMR078C, strain ctf18, hits give low values 1.01 | S. cerevisiae deletion strains, locus YMR125W, strain sto1, hits give low values 1.01 | S. cerevisiae deletion strains, locus YMR129W, hits give low values 1.02 | S. cerevisiae deletion strains, locus YMR205C, strain PFK2, hits give low values 0.99 | S. cerevisiae deletion strains, locus YMR223W, strain ubp8, hits give low values 1.03 | S. cerevisiae deletion strains, locus YMR231W, strain pep5, hits give low values 1.01 | S. cerevisiae deletion strains, locus YMR307W, strain GAS1, hits give low values 1.02 | S. cerevisiae deletion strains, locus YNL067W, strain RPL9B, hits give low values 0.986 | S. cerevisiae deletion strains, locus YNL071W, strain lat1, hits give low values 0.955 | S. cerevisiae deletion strains, locus YNL183C, strain NPR1, hits give low values 0.937 | S. cerevisiae deletion strains, locus YNL209W, strain ssb2, hits give low values 1.01 | S. cerevisiae deletion strains, locus YNL233W, strain BNI4, hits give low values 0.977 | S. cerevisiae deletion strains, locus YNL248C, strain rpa49, hits give low values 1.03 | S. cerevisiae deletion strains, locus YNL250W, strain rad50, hits give low values 1.05 | S. cerevisiae deletion strains, locus YNL271C, strain bni1, hits give low values 1.01 | S. cerevisiae deletion strains, locus YNL298W, strain CLA4, hits give low values 1.02 | S. cerevisiae deletion strains, locus YNL307C, strain MCK1, hits give low values 1 | S. cerevisiae deletion strains, locus YNL322C, strain KRE1 (second series), hits give low values 1.01 | S. cerevisiae deletion strains, locus YNR049C, strain mso1, hits give low values 1.01 | S. cerevisiae deletion strains, locus YNR052C, strain pop2, hits give low values 1 | S. cerevisiae deletion strains, locus YOL006C, strain TOP1, hits give low values 0.92 | S. cerevisiae deletion strains, locus YOL012C, strain htz1 1.11 | S. cerevisiae deletion strains, locus YOL147C, strain pex11, hits give low values 1.01 | S. cerevisiae deletion strains, locus YOR001W, strain rrp6, hits give low values 1.01 | S. cerevisiae deletion strains, locus YOR061W, strain CKA2, hits give low values 1 | S. cerevisiae deletion strains, locus YOR069W, strain VPS5, hits give low values 1.01 | S. cerevisiae deletion strains, locus YOR070C, strain gyp1, hits give low values 1 | S. cerevisiae deletion strains, locus YOR080W, strain dia2, hits give low values 1.02 | S. cerevisiae deletion strains, locus YOR083W, strain WHI5, hits give low values 1.02 | S. cerevisiae deletion strains, locus YOR106W, strain vam3, hits give low values 1.03 | S. cerevisiae deletion strains, locus YOR136W, strain idh2, hits give low values 1.02 | S. cerevisiae deletion strains, locus YOR144C, strain elg1, hits give low values 1 | S. cerevisiae deletion strains, locus YOR184W, strain ser1, hits give low values 1.01 | S. cerevisiae deletion strains, locus YOR231W, strain MKK1, hits give low values 0.988 | S. cerevisiae deletion strains, locus YOR265W, strain rbl2, hits give low values 1.01 | S. cerevisiae deletion strains, locus YOR270C, strain vph1, hits give low values 1.01 | S. cerevisiae deletion strains, locus YOR290C, strain snf2, hits give low values 1.01 | S. cerevisiae deletion strains, locus YOR316C, strain cot1, hits give low values 0.994 | S. cerevisiae deletion strains, locus YPL051W, strain arl3, hits give low values 1.01 | S. cerevisiae deletion strains, locus YPL055C, strain LGE1, hits give low values 0.988 | S. cerevisiae deletion strains, locus YPL078C, strain atp4, hits give low values 1.01 | S. cerevisiae deletion strains, locus YPL106C, strain sse1, hits give low values 1.04 | S. cerevisiae deletion strains, locus YPL240C, strain hsp82, hits give low values 1.01 | S. cerevisiae deletion strains, locus YPL241C, strain CIN2, hits give low values 1 | S. cerevisiae deletion strains, locus YPL256C, strain CLN2, hits give low values 0.994 | S. cerevisiae deletion strains, locus YPR119W, strain clb2, hits give low values 0.989 | S. cerevisiae deletion strains, locus YPR141C, strain kar3, hits give low values 1.01 | S. cerevisiae deletion strains, locus YPR163C, strain tif3, hits give low values 1 | S. cerevisiae deletion strains, locus YPR167C, strain met16, hits give low values 1.01 | S. cerevisiae deletion strains, strain wtn01, hits give low values 1.02 | S. cerevisiae strains, strain wild type, hits give low values 1.01
